Results on 8 molecules are retold here after PubChem BioAssay (EPA / NIEHS).

Values joined by “and” are separate entries in the source; they are usually repeats but may differ in a detail not shown here. Equal entries are not always repeated. Records with an inconclusive call do not appear. Active and inactive are the calls of the source. The calls were made as follows, unless noted: active = hit-call score of the fitted dose curve at least 0.9, where 1 is the maximum; inconclusive = response in the unintended direction; inactive = score below 0.9.

The nature of assay [1]: CPHEA_Stoker_NIS_Cytotoxicity: Cytotoxicity Assessment for CPHEA's Radioactive Iodide Uptake (RAIU) Assay for Sodium/Iodide Symporter (NIS) Inhibition, Stoker and Laws Labs (AID 2283897).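 As to AC50: active means loss of ATP signal versus DMSO meaning cytotoxicity.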 The gist of the method:
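Viability in hNIS-HEK293T-EPA cells is scored as a drop in luciferase-detected ATP following 2-hour room-temperature exposure (0.001–100uM; triplicate wells, three cell passages), with DMSO as negative control.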

In assay [2] the test system is frog Estrogen Receptor (ER2), gene 100174814. Put plainly: ATG_frER2_XSP2: Attagene TRANS-FACTORIAL Multi-Species (XSP2) HepG2 Assay for frog Estrogen Receptor (ER2) (AID 2283828). The gist of the method:
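Induction of reporter mRNA, baseline set by DMSO, is the endpoint. The panel was run in transfected HepG2 cells over 24 h, with 3 nM 6-alpha-fluorotestosterone and 1.5 nM norgestrel present to stimulate androgen receptor.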

In assay [3] the target is Peroxisome proliferator-activated receptor gamma (Homo sapiens) (UniProt P37231). Put plainly: ATG_hPPARg_XSP2: Attagene TRANS-FACTORIAL Multi-Species (XSP2) HepG2 Assay for human Peroxisome Proliferator-activated Receptor gamma (PPARg) (AID 2283829).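 Also: actives raise reporter mRNA above DMSO so AC50 reflects PPARg activation.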 The gist of the method: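 Multiplexed transactivation in transfected HepG2 liver cells. Gal4-chimeric receptor activity reported as induced reporter transcript after 24 h.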

The target of assay [4] is mouse Peroxisome Proliferator-activated Receptor gamma (PPARg), Pparg (gene 19016) (UniProt P37238). Put plainly: ATG_mPPARg_XSP2: Attagene TRANS-FACTORIAL Multi-Species (XSP2) HepG2 Assay for mouse Peroxisome Proliferator-activated Receptor gamma (PPARg) (AID 2283830).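 Also: hits are gains in reporter mRNA above DMSO so AC50 marks activation.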 The gist of the method: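 Multiplexed TRANS reporter readout: after 24 h chemical exposure of transfected HepG2 cells (with 3 nM 6-alpha-fluorotestosterone, 1.5 nM norgestrel present), RNA reverse-transcribed, amplified, 6-FAM-labelled and resolved by capillary electrophoresis; mouse PPARg-Gal4 induction scored against DMSO.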

Assay [5] has as its target Nuclear receptor subfamily 1 group I member 2 (Mus musculus) (UniProt O54915). Description: ATG_mPXR_XSP2: Attagene TRANS-FACTORIAL Multi-Species (XSP1) HepG2 Assay for mouse Pregnane X Receptor (PXR) (AID 2283831). An outline of the steps:
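Human liver HepG2 cells expressing exogenous receptor-GAL4 chimeras were exposed to test chemicals for 24 h. Induction of reporter mRNA was scored as gain of fluorescence signal over DMSO controls.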

Assay [6] has as its target zebrafish Thyroid Hormone Receptor alpha (TRa), thraa (gene 30670) (UniProt Q98867). Put plainly: ATG_zfTRa_XSP2: Attagene TRANS-FACTORIAL Multi-Species (XSP1) HepG2 Assay for zebrafish Thyroid Hormone Receptor alpha (TRa) (AID 2283832).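 Also: actives raise zebrafish TRa-Gal4 reporter transcript above DMSO baseline.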 The gist of the method:
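Multiplexed TRANS reporter format in HepG2; the medium also contained 3 nM 6-alpha-fluorotestosterone and 1.5 nM norgestrel. Reporter mRNA after 24 h read by RT-PCR and capillary electrophoresis, scored as induction over DMSO.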

Assay [7] relates to turtle Thyroid Hormone Receptor, alpha (TRa), gene 101949057. Put plainly: ATG_trTRa_XSP2: Attagene TRANS-FACTORIAL Multi-Species (XSP1) HepG2 Assay for turtle Thyroid Hormone Receptor, alpha (TRa) (AID 2283834).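 Also: hits raise reporter mRNA over the DMSO baseline so AC50 marks activators.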 The gist of the method: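 Gain-of-signal reporter transcription measured in transiently transfected HepG2 at 24 h post-dose. Fluorescent RT-PCR products were resolved by capillary electrophoresis and compared with DMSO vehicle.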

Assay [8] can be described thus: ATG_M_61_XSP2: Attagene TRANS-FACTORIAL Multi-Species (XSP2) HepG2 Assay for M61 Transcription Factor (Internal Marker) (AID 2283835; active = hit-call score of the fitted dose curve at least 0.9, where 1 is the maximum; inactive = score below 0.9;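 also: active means a rise in signal above the DMSO baseline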). An outline of the steps: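 Signal was mRNA induction detected as fluorescence after RT-PCR and capillary electrophoresis, analysed in the gain direction with DMSO as baseline. HepG2 cells transiently carrying reporter constructs received chemicals for 24 h.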

Assay [9] concerns the target zebrafish Thyroid Hormone Receptor beta (TRb), thrb (gene 30607) (UniProt Q9PVE4). Description: ATG_zfTRb_XSP2: Attagene TRANS-FACTORIAL Multi-Species (XSP1) HepG2 Assay for zebrafish Thyroid Hormone Receptor beta (TRb) (AID 2283836). An outline of the steps: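 Multiplexed trans-activation in HepG2 cells, 24 h treatment, with reporter mRNA read by RT-PCR and capillary electrophoresis. Gain-of-signal against DMSO.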

Assay [10] can be described thus: ATG_XTT_Cytotoxicity_XSP2: Cytotoxicity Assessment in the Attagene TRANS-FACTORIAL Multi-Species (XSP2) HepG2 Assay (AID 2283837). The gist of the method:
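XTT-based cell number read-out in human HepG2 liver cells carrying transfected reporter units, measured 24 h after chemical dosing. Activity is signal loss versus DMSO baseline.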

Assay [11] deals with human Thyroid hormone Receptor alpha (TRa), THRA (gene 7067) (UniProt P10827). Description: ATG_hTRa_XSP2: Attagene TRANS-FACTORIAL Multi-Species (XSP2) HepG2 Assay for human Thyroid hormone Receptor alpha (TRa) (AID 2283838). The gist of the method:
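Gain-of-signal in reporter mRNA, relative to DMSO, after 24 h dosing of transfected HepG2; quantitation by RT-PCR fragment analysis on capillary electrophoresis.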

The target of assay [12] is frog Thyroid hormone Receptor alpha (TRa), thra-a (gene 397942) (UniProt P15204). Description: ATG_frTRa_XSP2: Attagene TRANS-FACTORIAL Multi-Species (XSP2) HepG2 Assay for frog Thyroid hormone Receptor alpha (TRa) (AID 2283839). An outline of the steps: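 Frog thyroid receptor alpha was tested as an exogenous NR-Gal4 fusion in transiently transfected HepG2 cells. After 24 h chemical treatment, reporter mRNA induction was quantified by RT-PCR and capillary electrophoresis, with gain-of-signal analysed relative to DMSO.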

In assay [13] the target is human Thyroid hormone Receptor beta (TRb), THRB (gene 7068) (UniProt P10828). Put plainly: ATG_hTRb_XSP2: Attagene TRANS-FACTORIAL Multi-Species (XSP2) HepG2 Assay for human Thyroid hormone Receptor beta (TRb) (AID 2283840).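 Also: actives raise reporter mRNA so potency reflects agonist-like gain of signal.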 The gist of the method:
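In this cell-based multiplex, HepG2 liver cells carrying transfected GAL4-UAS reporter constructs are exposed to chemical for 24 hours, then reporter transcripts are measured by RT-PCR with capillary electrophoresis, scored as gain of signal against DMSO.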

Assay [14] in a line: CEETOX_H295R_11DCORT_noMTC: CeeTox H295R High-throughput Steroidogenesis Assay for 11-Deoxycortisol (11DCORT), maximum tolerated concentration (MTC) filtered results only (AID 2283911; active = hit-call score of the fitted dose curve at least 0.9, where 1 is the maximum; inactive = score below 0.9). As to conditions: actives raise or lower the signal. An outline of the steps: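 Readout is 11-deoxycortisol in culture medium by reverse-phase HPLC with MS/MS, after 48 h chemical treatment of forskolin-primed H295R cells. Values are relative to DMSO and unfiltered for cytotoxicity.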

Assay [15] can be described thus: CEETOX_H295R_OHPREG_noMTC: CeeTox H295R High-throughput Steroidogenesis Assay for OH-Pregnenolone (OHPREG), maximum tolerated concentration (MTC) filtered results only (AID 2283912; active = hit-call score of the fitted dose curve at least 0.9, where 1 is the maximum; inactive = score below 0.9). As to conditions: actives raise or lower the signal. The gist of the method:
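Readout is HPLC-MS/MS quantification of 17alpha-hydroxypregnenolone released by forskolin-stimulated H295R cells over 48 h of chemical exposure, DMSO as baseline.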

The nature of assay [16]: CEETOX_H295R_OHPROG_noMTC: CeeTox H295R High-throughput Steroidogenesis Assay for OH-Progesterone (OHPROG), maximum tolerated concentration (MTC) filtered results only (AID 2283914; active = hit-call score of the fitted dose curve at least 0.9, where 1 is the maximum; inactive = score below 0.9). As to conditions: actives raise or lower the signal. An outline of the steps:
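Analysis uses all tested concentrations, without maximum-tolerated-concentration screening by MTT. H295R cells, forskolin-primed (10 uM, 48 h), receive chemical for 48 h; hormone in medium measured by HPLC-MS/MS, with bidirectional curve fitting against DMSO.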

A short description of assay [17]: CEETOX_H295R_ANDR_noMTC: CeeTox H295R High-throughput Steroidogenesis Assay for Androstenedione (ANDR), maximum tolerated concentration (MTC) filtered results only (AID 2283915; active = hit-call score of the fitted dose curve at least 0.9, where 1 is the maximum; inactive = score below 0.9). As to conditions: actives raise or lower the signal. The gist of the method: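 Androstenedione secreted into medium was measured by LC-MS/MS after MTBE extraction. Human adrenal H295R cells received 10 uM forskolin for 48 h before 48 h chemical exposure (0.1% DMSO). Gain or loss fitted against DMSO, including concentrations above the MTT-derived MTC.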

A short description of assay [18]: CEETOX_H295R_CORTISOL_noMTC: CeeTox H295R High-throughput Steroidogenesis Assay for Cortisol, maximum tolerated concentration (MTC) filtered results only (AID 2283916; active = hit-call score of the fitted dose curve at least 0.9, where 1 is the maximum; inactive = score below 0.9). As to conditions: actives raise or lower the signal. The gist of the method: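 H295R adrenal cells were pre-stimulated 48 h with 10 uM forskolin, then exposed 48 h to test chemical in 0.1% DMSO. Medium cortisol was measured by MTBE extraction and HPLC-MS/MS; bidirectional fit versus DMSO, concentrations not MTC-filtered.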

Assay [19] is described as follows: CEETOX_H295R_CORTIC_noMTC: CeeTox H295R High-throughput Steroidogenesis Assay for Corticosterone (CORTIC), maximum tolerated concentration (MTC) filtered results only (AID 2283917; active = hit-call score of the fitted dose curve at least 0.9, where 1 is the maximum; inactive = score below 0.9). As to conditions: actives raise or lower the signal. An outline of the steps: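 Forskolin-stimulated (10 uM, 48 h) H295R cells are dosed 48 h with chemical in DMSO (0.1% final); corticosterone change is quantified by HPLC-MS/MS and fitted bidirectionally against DMSO, unfiltered for MTT-derived MTC.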

The subject of assay [20] is zebrafish Peroxisome Proliferator-activated Receptor gamma (PPARg), gene 557037. Description: ATG_zfPPARg_XSP2: Attagene TRANS-FACTORIAL Multi-Species (XSP2) HepG2 Assay for zebrafish Peroxisome Proliferator-activated Receptor gamma (PPARg) (AID 2283833).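 Also: reporter mRNA from a zebrafish PPARg GAL4 chimera measured by RT-PCR and capillary electrophoresis; actives increase reporter signal over DMSO so AC50 reflects activation.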 An outline of the steps: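 Cell-based transactivation of a chimeric zebrafish PPARg-GAL4 receptor was assessed in transiently transfected HepG2 cells after 24 h of treatment. Reporter mRNA induction, detected fluorescently after RT-PCR, was analysed in the positive direction against DMSO.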

Chain of human Thyroid hormone Receptor beta (TRb), THRB (gene 7068) (P10828 whole entry, looked up, the tested form may be a part): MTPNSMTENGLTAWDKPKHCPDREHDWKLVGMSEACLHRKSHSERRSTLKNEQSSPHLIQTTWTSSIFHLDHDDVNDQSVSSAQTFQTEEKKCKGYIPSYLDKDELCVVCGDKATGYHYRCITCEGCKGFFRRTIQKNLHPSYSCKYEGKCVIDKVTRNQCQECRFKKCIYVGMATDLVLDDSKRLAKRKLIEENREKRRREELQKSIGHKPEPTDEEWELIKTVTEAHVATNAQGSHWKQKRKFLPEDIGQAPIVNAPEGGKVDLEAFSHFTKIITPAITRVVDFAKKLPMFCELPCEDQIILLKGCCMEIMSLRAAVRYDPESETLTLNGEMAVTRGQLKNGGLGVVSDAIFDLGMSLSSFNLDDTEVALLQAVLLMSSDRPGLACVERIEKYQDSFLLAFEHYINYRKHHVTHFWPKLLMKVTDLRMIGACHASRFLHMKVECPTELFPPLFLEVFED
Chain of Peroxisome proliferator-activated receptor gamma (Homo sapiens) (P37231 whole entry, looked up, the tested form may be a part): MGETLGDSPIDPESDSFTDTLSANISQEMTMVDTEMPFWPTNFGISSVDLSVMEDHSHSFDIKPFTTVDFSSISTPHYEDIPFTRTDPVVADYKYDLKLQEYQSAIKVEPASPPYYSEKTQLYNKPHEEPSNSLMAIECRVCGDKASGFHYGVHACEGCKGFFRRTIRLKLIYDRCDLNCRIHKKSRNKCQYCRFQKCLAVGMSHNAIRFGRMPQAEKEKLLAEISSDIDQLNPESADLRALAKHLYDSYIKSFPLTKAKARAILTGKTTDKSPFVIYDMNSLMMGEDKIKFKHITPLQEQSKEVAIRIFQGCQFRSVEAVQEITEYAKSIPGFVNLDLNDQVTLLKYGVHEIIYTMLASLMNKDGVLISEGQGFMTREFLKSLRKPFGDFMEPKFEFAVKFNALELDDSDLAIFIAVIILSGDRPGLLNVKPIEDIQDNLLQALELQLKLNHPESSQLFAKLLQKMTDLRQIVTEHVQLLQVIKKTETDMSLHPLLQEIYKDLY
Chain of zebrafish Thyroid Hormone Receptor beta (TRb), thrb (gene 30607) (Q9PVE4 whole entry, looked up): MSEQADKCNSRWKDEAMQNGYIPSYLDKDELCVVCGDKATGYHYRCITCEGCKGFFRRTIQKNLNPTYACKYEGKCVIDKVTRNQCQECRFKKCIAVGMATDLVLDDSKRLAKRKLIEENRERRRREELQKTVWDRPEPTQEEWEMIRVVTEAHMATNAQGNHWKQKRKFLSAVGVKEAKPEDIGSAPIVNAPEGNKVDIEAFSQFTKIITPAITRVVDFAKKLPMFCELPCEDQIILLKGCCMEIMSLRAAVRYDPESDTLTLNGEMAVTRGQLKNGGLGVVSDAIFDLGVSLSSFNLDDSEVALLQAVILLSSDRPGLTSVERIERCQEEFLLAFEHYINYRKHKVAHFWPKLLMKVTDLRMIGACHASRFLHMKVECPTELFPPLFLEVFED
Chain of frog Thyroid hormone Receptor alpha (TRa), thra-a (gene 397942) (P15204 whole entry, looked up, the tested form may be a part): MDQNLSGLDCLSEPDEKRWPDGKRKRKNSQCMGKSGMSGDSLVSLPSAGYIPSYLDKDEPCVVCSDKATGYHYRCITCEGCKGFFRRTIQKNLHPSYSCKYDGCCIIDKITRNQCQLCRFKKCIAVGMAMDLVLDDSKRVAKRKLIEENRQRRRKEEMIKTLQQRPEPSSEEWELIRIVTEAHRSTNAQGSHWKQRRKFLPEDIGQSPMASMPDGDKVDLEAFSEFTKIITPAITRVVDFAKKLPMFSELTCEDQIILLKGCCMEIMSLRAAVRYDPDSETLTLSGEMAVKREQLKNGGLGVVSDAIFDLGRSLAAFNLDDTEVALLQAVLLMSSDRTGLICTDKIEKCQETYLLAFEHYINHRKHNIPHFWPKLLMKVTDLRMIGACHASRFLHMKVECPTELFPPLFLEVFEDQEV
Chain of Nuclear receptor subfamily 1 group I member 2 (Mus musculus) (O54915 whole entry, looked up, the tested form may be a part): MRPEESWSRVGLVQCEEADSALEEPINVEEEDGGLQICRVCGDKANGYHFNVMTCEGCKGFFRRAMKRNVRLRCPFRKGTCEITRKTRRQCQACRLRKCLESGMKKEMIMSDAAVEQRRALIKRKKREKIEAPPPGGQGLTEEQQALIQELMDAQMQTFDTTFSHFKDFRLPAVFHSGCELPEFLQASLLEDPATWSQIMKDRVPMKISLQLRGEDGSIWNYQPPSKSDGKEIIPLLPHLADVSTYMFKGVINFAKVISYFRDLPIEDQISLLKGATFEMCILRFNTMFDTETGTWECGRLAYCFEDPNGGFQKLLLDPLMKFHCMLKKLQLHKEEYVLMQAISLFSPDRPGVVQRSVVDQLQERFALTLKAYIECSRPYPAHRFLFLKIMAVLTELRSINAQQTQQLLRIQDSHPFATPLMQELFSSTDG
Chain of zebrafish Thyroid Hormone Receptor alpha (TRa), thraa (gene 30670) (Q98867 whole entry, looked up, the tested form may be a part): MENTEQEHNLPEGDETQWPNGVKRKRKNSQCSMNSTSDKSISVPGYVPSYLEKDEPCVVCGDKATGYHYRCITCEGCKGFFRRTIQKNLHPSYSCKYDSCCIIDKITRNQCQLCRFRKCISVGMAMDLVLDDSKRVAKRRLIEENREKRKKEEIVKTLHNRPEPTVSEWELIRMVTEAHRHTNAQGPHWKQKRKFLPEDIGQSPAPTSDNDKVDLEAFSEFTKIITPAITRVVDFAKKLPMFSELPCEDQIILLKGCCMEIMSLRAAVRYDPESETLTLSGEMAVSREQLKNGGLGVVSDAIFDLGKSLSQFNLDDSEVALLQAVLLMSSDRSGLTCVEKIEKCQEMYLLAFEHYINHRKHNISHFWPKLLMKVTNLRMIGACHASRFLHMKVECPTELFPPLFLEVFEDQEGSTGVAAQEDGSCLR
Chain of mouse Peroxisome Proliferator-activated Receptor gamma (PPARg), Pparg (gene 19016) (P37238 whole entry, looked up, the tested form may be a part): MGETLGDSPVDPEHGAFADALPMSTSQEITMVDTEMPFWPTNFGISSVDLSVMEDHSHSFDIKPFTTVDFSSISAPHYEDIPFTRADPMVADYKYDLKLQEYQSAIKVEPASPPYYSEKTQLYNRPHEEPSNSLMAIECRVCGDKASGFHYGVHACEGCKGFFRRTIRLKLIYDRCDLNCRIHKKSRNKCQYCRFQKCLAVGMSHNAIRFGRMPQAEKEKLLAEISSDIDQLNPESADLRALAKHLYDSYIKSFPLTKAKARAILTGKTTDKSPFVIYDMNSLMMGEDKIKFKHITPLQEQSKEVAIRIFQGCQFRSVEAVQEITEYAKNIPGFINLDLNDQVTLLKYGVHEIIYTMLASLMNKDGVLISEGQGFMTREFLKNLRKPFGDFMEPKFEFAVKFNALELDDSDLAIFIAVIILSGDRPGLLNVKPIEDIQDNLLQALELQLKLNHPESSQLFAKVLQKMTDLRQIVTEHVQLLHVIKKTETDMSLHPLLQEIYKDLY
Chain of human Thyroid hormone Receptor alpha (TRa), THRA (gene 7067) (P10827 whole entry, looked up, the tested form may be a part): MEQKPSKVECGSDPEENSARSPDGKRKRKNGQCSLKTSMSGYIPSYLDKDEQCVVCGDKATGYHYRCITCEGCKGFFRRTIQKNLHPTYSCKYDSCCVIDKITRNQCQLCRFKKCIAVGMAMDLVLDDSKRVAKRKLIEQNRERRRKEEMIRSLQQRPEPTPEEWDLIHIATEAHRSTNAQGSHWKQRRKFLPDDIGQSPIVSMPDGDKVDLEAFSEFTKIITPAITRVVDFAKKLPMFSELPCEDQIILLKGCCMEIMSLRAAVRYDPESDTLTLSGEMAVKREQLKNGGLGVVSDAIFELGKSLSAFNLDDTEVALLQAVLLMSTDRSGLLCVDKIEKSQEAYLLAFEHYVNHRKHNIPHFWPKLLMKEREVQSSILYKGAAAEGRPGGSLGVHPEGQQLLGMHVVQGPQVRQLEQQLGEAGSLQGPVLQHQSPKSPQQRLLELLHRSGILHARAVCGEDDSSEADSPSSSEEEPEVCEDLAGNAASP

`CN(C)c1ccc(N=NS(=O)(=O)O)cc1`: in [1], the result was inactive.

`Oc1ccc2c(c1)-c1ccccc1C2`: the AC50 (usually the concentration at which the activity in the assay is half-maximal) in assay [2] was 6.95 µM (active) and 3.52 µM (active); in assay [3], 19.8 µM (active) and 28.4 µM (active); in assay [4] it was 43.9 µM (active) and 49.3 µM (active); in assay [5] it was 17.1 µM (active) and 44.2 µM (active). Also, the result in assay [6], in assay [7], in assay [8], in [9], in assay [10] and in assay [11] was inactive. The call in [12] and in [13] was inactive.

`CCOc1cccc(-n2cc(C(=O)N3CCN(c4cc(C(=O)O)c5ccccc5c4)CC3)nc2-c2ccc(C)cc2)c1`: the AC50 in assay [1] was 6.27 µM (active).

Consider `O=c1[nH]c2ccc(S(=O)CCN3CCC(Cc4ccc(F)cc4)CC3)cc2o1` (centres undefined), for which, in assay [1], the outcome was inactive.

Consider `Cn1c(=O)cc(Oc2ccc(F)cc2F)c2cnc(NCC(C)(C)O)nc21`, for which the result in [1] was inactive.

Consider `CC(C)=CCC/C(C)=C\CO`, for which the molecule was classed as inactive in assay [14], in assay [15], in [16] and in [17]. Moreover, the AC50 was 61.5 µM (active) in [18] and 57.7 µM (active) in assay [19].

As to `O=C(OC[C@H]1O[C@@H](OC(=O)c2cc(O)c(O)c(OC(=O)c3cc(O)c(O)c(O)c3)c2)[C@H](OC(=O)c2cc(O)c(O)c(OC(=O)c3cc(O)c(O)c(O)c3)c2)[C@@H](OC(=O)c2cc(O)c(O)c(OC(=O)c3cc(O)c(O)c(O)c3)c2)[C@@H]1OC(=O)c1cc(O)c(O)c(OC(=O)c2cc(O)c(O)c(O)c2)c1)c1cc(O)c(O)c(OC(=O)c2cc(O)c(O)c(O)c2)c1`, the result in assay [1] was inactive.

On to `Clc1nc(Cl)c(Cl)c(Cl)c1Cl`, for which the AC50 was 26 µM (active) in assay [2]; 1.04 µM (active) and 14.9 µM (active) in assay [3]; 1.48 µM (active) and 2.05 µM (active) in assay [4]. In addition, the molecule was classed as inactive in assay [5], in assay [6], in assay [20], in [9], in assay [10] and in assay [12]. For the same molecule, the call in assay [13] and in [1] was inactive.
